From PubChem BioAssay (NCI)
Compounds without any hit were thinned out: in the full panel of roughly 83,000, 20% have a hit.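 Percent growth is the endpoint: 0 to 100 indicates growth inhibition (40 means 60% inhibition), 0 means no net growth, and negative values indicate cell death.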 Values without a mark were called inactive. Active and inactive are the calls of the source. How the source made its calls: active means growth percent below 10; inactive means the rest.

Experiments:
Assay in all cases: NCI-60 one-dose screen, 48 h (100 = growth as untreated, 0 = no growth, -100 = all killed)
Conditions in all cases: 10 µM unless noted
[1] = test system: HCT-15 colon
[2] = test system: HT29 colon
[3] = test system: SNB-75 CNS
[4] = test system: SNB-19 CNS
[5] = test system: U251 CNS
[6] = test system: PC-3 prostate
[7] = test system: SK-MEL-5 melanoma
[8] = test system: UACC-62 melanoma
[9] = test system: LOX IMVI melanoma
[10] = test system: SK-MEL-28 melanoma
[11] = test system: SK-MEL-2 melanoma
[12] = test system: SN12C renal
[13] = test system: UO-31 renal
[14] = test system: TK-10 renal
[15] = test system: ACHN renal
[16] = test system: CAKI-1 renal
[17] = test system: A498 renal
[18] = test system: CCRF-CEM leukemia
[19] = test system: MOLT-4 leukemia

| SMILES | growth [1] | growth [2] | growth [3] | growth [4] | growth [5] | growth [6] | growth [7] | growth [8] | growth [9] | growth [10] | growth [11] | growth [12] | growth [13] | growth [14] | growth [15] | growth [16] | growth [17] | growth [18] | growth [19] |
| --- | --- | --- | --- | --- | --- | --- | --- | --- | --- | --- | --- | --- | --- | --- | --- | --- | --- | --- | --- |
| c1ccc([P+](CCC[P+](c2ccccc2)(c2ccccc2)c2ccccc2)(c2ccccc2)c2ccccc2)cc1 | 101% | 66.9% | 54% | 64.4% | 40% | 38% | 75.1% | 62.5% | 86.6% | 75.1% | 71.1% | 78% | 82.3% | 81.8% | 98.5% | 94.7% | 86.1% | 45.8% | 79.6% |
| CC(=O)Nc1nc(C(=O)N2N=C(C)/C(=C/c3cccs3)C2=O)cs1 | 93.1% | 96.5% | 92% | 102% | 99.4% | 102% | 109% | 113% | 98% | 111% | 98.4% | 110% | 84% | 107% | 113% | 98.6% | 115% | 92.4% | 79.1% |
| O=C(COc1ccccc1)N1N=C(c2ccc(Cl)cc2)CC1c1c[nH]c2ccccc12 (centres undefined) | 62.1% | 90.4% | 66.6% | 93.3% | 58% | 63.2% | 85.5% | 70.9% | 59.1% | 104% | 85.3% | 62.7% | 25.7% | 93.6% | 60.8% | 46% | 72.1% | 11.3% | -8.31% (active) |
| COc1cc(Cn2c(-c3nonc3N)nc3ccccc32)ccc1C | 19.5% | 0.109% (active) | -0.424% (active) | 53.8% | 21.6% | 24.4% | 19.1% | 37.9% | 42.6% | 51.6% | 20.5% | 36% | 48.3% | 54% | 41.2% | 46% | 6.72% (active) | 16.2% | 21.2% |
| COc1cc(CCn2nnc3c(Nc4ccc(N5CCOCC5)cc4)ncnc32)cc(OC)c1 | 93.6% | 99.3% | 94.2% | 93.3% | 95.6% | 72.1% | 93.6% | 91.5% | 97.5% | 97% | 115% | 103% | 86.9% | 123% | 97.4% | 93.9% | 80.4% | 84.5% | 76.4% |
| Clc1ccc(-c2nc(-c3ccco3)cn3ccnc23)cc1 | 50.1% | 40.3% | 32% | 30.6% | -51.3% (active) | 60.2% | 58% | 88% | 55.2% | 102% | 100% | 65.7% | 7.06% (active) | 11.9% | 8.59% (active) | 50.2% | 36.8% | 78.4% | 80% |
| COc1cc(C2C=C(C)N=C3SC(C)=NN32)cc(OC)c1OC (centres undefined) | 95.8% | 102% | 82.5% | 100% | 100% | 95.3% | 101% | 107% | 96.3% | 119% | 107% | 109% | 72% | 102% | 103% | 103% | 81.8% | 91.8% | 92.8% |
| COc1cccc(-n2cc(-c3nc(Cl)c4ccccc4n3)nn2)c1 | 98.2% | 53.1% | 72.3% | 94% | 153% | 97.5% | 95.1% | 97.4% | 109% | 95% | 89.5% | 95.2% | 78.3% | 105% | 112% | 99.1% | 72.9% | 103% | 104% |
| Cc1ccc(OCCn2c(C)nn(-c3ccc(Cl)cc3)c2=O)cc1 | 111% | 119% | 82.6% | 109% | 101% | 92.4% | 109% | 103% | 96.3% | 101% | 146% | 105% | 83.9% | 131% | 103% | 93.7% | 117% | 99.9% | 111% |
| COc1ccc(-c2cn[nH]c2-c2cc(OC)c3c(c2)OCCO3)cc1 | 20.7% | 1.7% (active) | -5.75% (active) | 60.4% | 16.4% | 28.4% | 25.4% | 37.6% | 30.2% | 49.3% | 9.5% (active) | 29.6% | 50.4% | 57.8% | 38% | 56.9% | -13.4% (active) | 17.4% | 12% |
| CCN(Cc1ccccc1)c1ccc(SC#N)cc1 | 64.8% | 70.5% | 83.1% | 90.7% | 81.5% | 30.5% | 93.8% | 90.4% | 49.2% | 86.7% | 104% | 87.9% | 32.9% | 102% | 63.5% | 92.6% | 86.9% | 13% | 59.5% |
| CC(=O)Nc1ccc(S(=O)(=O)NC(CCC(=O)Nc2ccc(Cl)cc2)C(=O)O)cc1 (centres undefined) | 98.9% | 106% | 69.2% | 100% | 90.6% | 97.5% | 97.7% | 67.5% | 81.1% | 94.4% | 107% | 102% | 62.1% | 95.8% | 75.7% | 83% | 58.3% | 88% | 110% |
| CCNC(=O)CCCCC(=O)c1c(C)[nH]c(/C=C2\N=C(c3ccc[nH]3)C=C2OC)c1C | -39.8% (active) | -100% (active) | -12.6% (active) | 54.5% | 1.75% (active) | -42.2% (active) | 48% | 61.5% | -56.9% (active) | 51.9% | 40.8% | 23.3% | -100% (active) | -61.6% (active) | -3.69% (active) | -29.9% (active) | 95.8% | 42.2% | 79.8% |
| CCN(CC)CCCC(C)N=c1cc(Nc2cc(=NC(C)CCCN(CC)CC)c3cc(OC)ccc3o2)oc2ccc(OC)cc12 (centres undefined) | -16.7% (active) | -42% (active) | -90.8% (active) | 2.11% (active) | -57.6% (active) | -26.4% (active) | -97.8% (active) | -72.5% (active) | -77.7% (active) | -94.6% (active) | -83.9% (active) | -9.47% (active) | -88.8% (active) | -50.2% (active) | -14.1% (active) | -39.7% (active) | -8.63% (active) | -41.7% (active) | -55.8% (active) |
| CC(=O)Nc1ccc(S(=O)(=O)N2C(=O)CCC2C(=O)Nc2ccccc2)cc1 (centres undefined) | 45.8% | 34% | 28.9% | 45% | 29.4% | 26.7% | 20.2% | 11% | 29.9% | 48.6% | 43.9% | 40.4% | 14.1% | 27.5% | 30.4% | 9.53% (active) | 2.01% (active) | 17.7% | 28.8% |
| COc1ccc(S(=O)(=O)N2CCN(c3cc4c(cc3F)c(=O)c(C(=O)O)cn4C3CC3)CC2)c(OC)c1 | 97.2% | 113% | 85.7% | 89.5% | 102% | 99.1% | 82.6% | 84.4% | 61.7% | 101% | 105% | 90.7% | 53.2% | 96.8% | 94.9% | 81.8% | 75.1% | 86.5% | 69.3% |
